Reference: PubChem BioAssay AID1159580 (chemical genetic matrix, 2015)
In all, about 5,500 compounds went through this assay and about 2,000 (36%) were called active. About 18% were inconclusive and are not listed. Cut-off read from the data, not from the text of the source: active = normalized growth mostly below about 0.91 (no sharp cut-off); inconclusive = no clear call, values can overlap the other calls; inactive = mostly above about 0.92. The list shows a part of the results.

Assay: chemical genetic growth profiling, strain panel (AID 1159580);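 note: tested at 20 µM; growth read once vehicle control cultures reached saturation at 30 °C; 1 = growth at the plate median or of vehicle wells; lower values mean less growth of the strain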
Conditions: growth OD

Measured: normalized growth

O=c1cccc2n1C[C@H]1CNCC2C1
inactive: S. cerevisiae deletion strains, locus YJR043C, strain POL32, active compounds read low 1.01 | S. cerevisiae deletion strains, locus YJR066W, strain TOR1, active compounds read low 0.988 | S. cerevisiae deletion strains, locus YKL009W, strain mrt4, active compounds read low 1.02 | S. cerevisiae deletion strains, locus YKL068W, active compounds read low 0.98 | S. cerevisiae deletion strains, locus YKL085W, strain MDH1 (second series), active compounds read low 1 | S. cerevisiae deletion strains, locus YKL085W, strain MDH1, active compounds read low 1 | S. cerevisiae deletion strains, locus YKL160W, strain elf1, active compounds read low 0.984 | S. cerevisiae deletion strains, locus YKR001C, strain vps1, active compounds read low 0.964 | S. cerevisiae deletion strains, locus YKR026C, strain gcn3, active compounds read low 0.994 | S. cerevisiae deletion strains, locus YKR091W, strain srl3, active compounds read low 1.01 | S. cerevisiae deletion strains, locus YLL001W, strain dnm1, active compounds read low 0.95 | S. cerevisiae deletion strains, locus YLL026W, active compounds read low 1.01 | S. cerevisiae deletion strains, locus YLL041C, strain sdh2, active compounds read low 0.998 | S. cerevisiae deletion strains, locus YLR027C, strain aat2, active compounds read low 1 | S. cerevisiae deletion strains, locus YLR039C, strain RIC1, active compounds read low 1.01 | S. cerevisiae deletion strains, locus YLR058C, strain SHM2, active compounds read low 1.01 | S. cerevisiae deletion strains, locus YLR102C, strain apc9, active compounds read low 0.985 | S. cerevisiae deletion strains, locus YLR113W, strain HOG1, active compounds read low 0.979 | S. cerevisiae deletion strains, locus YLR221C, strain rsa3, active compounds read low 0.971 | S. cerevisiae deletion strains, locus YLR258W, strain gsy2, active compounds read low 0.982 | S. cerevisiae deletion strains, locus YLR262C, strain YPT6 (second series), active compounds read low 0.998 | S. cerevisiae deletion strains, locus YLR262C, strain YPT6, active compounds read low 1.01 | S. cerevisiae deletion strains, locus YLR268W, strain sec22, active compounds read low 0.971 | S. cerevisiae deletion strains, locus YLR320W, strain mms22, active compounds read low 0.974 | S. cerevisiae deletion strains, locus YLR330W, strain CHS5, active compounds read low 0.989 | S. cerevisiae deletion strains, locus YLR342W, strain FKS1 (second series), active compounds read low 1.04 | S. cerevisiae deletion strains, locus YLR342W, strain FKS1, active compounds read low 1.01 | S. cerevisiae deletion strains, locus YLR357W, strain rsc2, active compounds read low 1.09 | S. cerevisiae deletion strains, locus YLR370C, strain arc18, active compounds read low 0.99 | S. cerevisiae deletion strains, locus YLR371W, strain rom2, active compounds read low 0.976 | S. cerevisiae deletion strains, locus YLR384C, strain iki3, active compounds read low 1 | S. cerevisiae deletion strains, locus YLR418C, strain cdc73, active compounds read low 1.03 | S. cerevisiae deletion strains, locus YML016C, strain PPZ1, active compounds read low 1.01 | S. cerevisiae deletion strains, locus YML032C, strain rad52, active compounds read low 1.01 | S. cerevisiae deletion strains, locus YML120C, strain ndi1, active compounds read low 0.993 | S. cerevisiae deletion strains, locus YML124C, strain tub3, active compounds read low 0.995 | S. cerevisiae deletion strains, locus YMR058W, strain fet3, active compounds read low 1.01 | S. cerevisiae deletion strains, locus YMR078C, strain ctf18, active compounds read low 0.984 | S. cerevisiae deletion strains, locus YMR125W, strain sto1, active compounds read low 0.992 | S. cerevisiae deletion strains, locus YMR129W, active compounds read low 1 | S. cerevisiae deletion strains, locus YMR205C, strain PFK2, active compounds read low 0.994 | S. cerevisiae deletion strains, locus YMR223W, strain ubp8, active compounds read low 1.01 | S. cerevisiae deletion strains, locus YMR231W, strain pep5, active compounds read low 1.01 | S. cerevisiae deletion strains, locus YMR263W, strain SAP30, active compounds read low 1 | S. cerevisiae deletion strains, locus YMR307W, strain GAS1, active compounds read low 1.07 | S. cerevisiae deletion strains, locus YNL067W, strain RPL9B, active compounds read low 1.01 | S. cerevisiae deletion strains, locus YNL071W, strain lat1, active compounds read low 1.01 | S. cerevisiae deletion strains, locus YNL153C, strain GIM3, active compounds read low 1.03 | S. cerevisiae deletion strains, locus YNL183C, strain NPR1, active compounds read low 0.987 | S. cerevisiae deletion strains, locus YNL209W, strain ssb2, active compounds read low 1.01 | S. cerevisiae deletion strains, locus YNL233W, strain BNI4, active compounds read low 1.03 | S. cerevisiae deletion strains, locus YNL248C, strain rpa49, active compounds read low 1.09 | S. cerevisiae deletion strains, locus YNL250W, strain rad50, active compounds read low 0.929 | S. cerevisiae deletion strains, locus YNL271C, strain bni1, active compounds read low 0.988 | S. cerevisiae deletion strains, locus YNL298W, strain CLA4, active compounds read low 1.01 | S. cerevisiae deletion strains, locus YNL307C, strain MCK1, active compounds read low 0.983 | S. cerevisiae deletion strains, locus YNL322C, strain KRE1 (second series), active compounds read low 1 | S. cerevisiae deletion strains, locus YNR049C, strain mso1, active compounds read low 1 | S. cerevisiae deletion strains, locus YNR052C, strain pop2, active compounds read low 1.01 | S. cerevisiae deletion strains, locus YOL006C, strain TOP1, active compounds read low 1.02 | S. cerevisiae deletion strains, locus YOL012C, strain htz1 1.03 | S. cerevisiae deletion strains, locus YOL147C, strain pex11, active compounds read low 0.998 | S. cerevisiae deletion strains, locus YOR001W, strain rrp6, active compounds read low 0.987 | S. cerevisiae deletion strains, locus YOR061W, strain CKA2, active compounds read low 1.01 | S. cerevisiae deletion strains, locus YOR069W, strain VPS5, active compounds read low 0.999 | S. cerevisiae deletion strains, locus YOR070C, strain gyp1, active compounds read low 0.998 | S. cerevisiae deletion strains, locus YOR080W, strain dia2, active compounds read low 1 | S. cerevisiae deletion strains, locus YOR083W, strain WHI5, active compounds read low 0.991 | S. cerevisiae deletion strains, locus YOR106W, strain vam3, active compounds read low 1.01 | S. cerevisiae deletion strains, locus YOR136W, strain idh2, active compounds read low 0.994 | S. cerevisiae deletion strains, locus YOR144C, strain elg1, active compounds read low 1 | S. cerevisiae deletion strains, locus YOR184W, strain ser1, active compounds read low 0.996 | S. cerevisiae deletion strains, locus YOR231W, strain MKK1, active compounds read low 1.02 | S. cerevisiae deletion strains, locus YOR265W, strain rbl2, active compounds read low 1.01 | S. cerevisiae deletion strains, locus YOR270C, strain vph1, active compounds read low 1.05 | S. cerevisiae deletion strains, locus YOR290C, strain snf2, active compounds read low 0.958 | S. cerevisiae deletion strains, locus YOR316C, strain cot1, active compounds read low 0.994 | S. cerevisiae deletion strains, locus YPL051W, strain arl3, active compounds read low 1 | S. cerevisiae deletion strains, locus YPL078C, strain atp4, active compounds read low 0.997 | S. cerevisiae deletion strains, locus YPL106C, strain sse1, active compounds read low 0.957 | S. cerevisiae deletion strains, locus YPL240C, strain hsp82, active compounds read low 0.993 | S. cerevisiae deletion strains, locus YPL241C, strain CIN2, active compounds read low 1 | S. cerevisiae deletion strains, locus YPL256C, strain CLN2, active compounds read low 1.07 | S. cerevisiae deletion strains, locus YPR119W, strain clb2, active compounds read low 0.981 | S. cerevisiae deletion strains, locus YPR141C, strain kar3, active compounds read low 0.982 | S. cerevisiae deletion strains, locus YPR163C, strain tif3, active compounds read low 0.993 | S. cerevisiae deletion strains, locus YPR167C, strain met16, active compounds read low 0.98 | S. cerevisiae deletion strains, strain wtn01, active compounds read low 0.958 | S. cerevisiae strains, strain wild type, active compounds read low 1.01
